We go through twelve compounds from PubChem BioAssay (NCI).

SMILES strings stand for the structures. This is part of a sample that, as a whole, favours compounds with a hit. Of some 83,000 tested, about 20% had one in any assay.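 In brief: 96-well plates, 48 h treatment, single concentration, percent growth endpoint.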 A number with no mark means an inactive call. Calls of active or inactive are those of the source. The calls were made as follows: active = growth percent below 10; inactive = the rest.

Common to all, as to assay: NCI-60 one-dose screen, 48 h (100 = growth as untreated, 0 = no growth, -100 = all killed)
Conditions in all cases: 10 µM unless noted

The test system of assay [1] is RPMI-8226 leukemia.
Assay [2] deals with OVCAR-8 ovarian.
The subject of assay [3] is OVCAR-5 ovarian.
In assay [4] the test system is OVCAR-4 ovarian.
The subject of assay [5] is SK-OV-3 ovarian.
The test system of assay [6] is IGROV1 ovarian.
Assay [7] deals with OVCAR-3 ovarian.
Assay [8] deals with HS 578T breast.
For assay [9], the system named is NCI/ADR-RES ovarian.
Assay [10] deals with T-47D breast.
Assay [11] has as its system BT-549 breast.
Assay [12] relates to MDA-MB-435 melanoma.
The subject of assay [13] is MCF7 breast.
Assay [14] concerns HCT-116 colon.
Assay [15] has as its system HCC-2998 colon.
Assay [16] deals with KM12 colon.
The subject of assay [17] is SW-620 colon.

As to `C/C(=N\Nc1ccccc1)c1ccc(NC2=CC(=O)c3ccccc3C2=O)cc1`, the growth in assay [1] is 64.3%; in assay [2] it was 59.8%; in [3] it was 72.5%; in assay [4], 43%; in assay [5], 65.3%; in assay [6], 50.8%. Besides, the growth in assay [7] is 15.4%; in assay [8] it was 65.5%; in assay [9], 54%; in [10], 38.8%; in [11], 76.3%; in [12], -80.3% (active). Also, the growth in assay [13] was 30.4%; in [14], 51%; in assay [15], 77.9%; in assay [16] it was 43.7%.
Consider `CCCC(=O)NC(c1ccc2c(c1)OCO2)c1cc(Cl)c2cccnc2c1O` (stereo unspecified), for which the growth in assay [1] is 17.7%; in [2] it was 10.6%; in [3], 54%; in assay [4], 19.3%; in [5], 29.8%; in assay [6], 16.2%. The growth in assay [7] is 17.6%; in assay [8], 44.4%; in [9], 1.56% (active); in assay [10] it was 23%; in assay [11], 63.3%; in assay [12] it was 37.5%. Moreover, the growth was 24.7% in [17]; 17.5% in assay [13]; 23.1% in [14]; 43.1% in assay [15]; 33.9% in [16].
In the case of `O=c1cc(-c2ccccc2)nc(SCc2nc3cc(Cl)c(Cl)cc3[nH]2)[nH]1`, the growth in assay [2] is 104%; in [3], 95.2%; in assay [4], 101%; in assay [5], 92.4%; in assay [6], 101%; in assay [7] it was 106%. In addition, the growth is 105% in assay [8]; 97% in assay [9]; 79% in [10]; 108% in assay [11]; 105% in assay [12]; 104% in [17]. Moreover, the growth in assay [13] was 92.5%; in assay [14], 97.3%; in [15] it was 102%; in assay [16], 96%.
For `CCOC(=O)c1ccc[nH]1`, the growth in [1] was 90.5%; in assay [2] it was 95.9%; in assay [3], 78.9%; in [4], 95.5%; in assay [5] it was 108%; in assay [6] it was 90.6%. Besides, the growth in assay [7] is 115%; in [8] it was 95%; in assay [9] it was 95.2%; in assay [10], 93.3%; in [11] it was 77.5%; in assay [12] it was 105%. Also, the growth in [17] was 113%; in [13], 92.6%; in [14] it was 94.5%; in [15], 88.1%; in [16] it was 108%.
In the case of `Cc1cc(C(=O)CCCC(=O)c2cc(C)c(O)c(C)c2)cc(C)c1O`, the growth in assay [1] was 94.2%; in assay [2], 104%; in assay [3] it was 95.8%; in assay [4], 93.1%; in [5] it was 98%; in [6] it was 95.9%. The growth in assay [7] was 105%; in assay [8] it was 98.8%; in [9] it was 98%; in assay [10] it was 84.6%; in assay [11], 112%; in assay [12], 101%. Moreover, the growth was 98.9% in assay [17]; 86.5% in assay [13]; 86.8% in assay [14]; 46% in [15]; 102% in assay [16].
On to `Cc1ccc(O)c(NC(=O)c2cccc(Nc3ccnc(C(F)(F)F)c3)c2)c1`, for which the growth in assay [1] is -1.23% (active); in [2], 73.2%; in assay [3], 87.1%; in [4], 45.3%; in assay [5] it was 72.9%; in assay [6], 79.1%. Moreover, the growth in assay [7] is 93.2%; in [8] it was 93%; in assay [9], 40.2%; in assay [10], 21%; in assay [11], 57.9%; in [12], 60.2%. For the same compound, the growth was 90.8% in assay [17]; 40.7% in assay [13]; 34.9% in [14]; 74.3% in assay [15]; 75.9% in [16].
Consider `N#Cc1c(-c2ccccc2)nc2c(c(-c3ccccc3)nn2-c2ccccc2)c1-c1ccc(N2CCCCC2)cc1`, for which the growth in assay [1] was 107%; in assay [2], 98.4%; in assay [3], 102%; in assay [4], 105%; in assay [5] it was 104%; in assay [6], 104%. Also, the growth is 111% in assay [7]; 109% in [8]; 100% in [9]; 94.5% in assay [10]; 104% in assay [11]; 99.9% in assay [12]. Also, the growth in assay [17] was 99.2%; in assay [13] it was 100%; in [14], 94.2%; in [15], 107%; in assay [16] it was 103%.
As for `CC1SC(c2ccccc2O)N(NC(=O)CCC(=O)c2nc3ncccc3[nH]2)C1=O` (stereo unspecified), the growth in [1] was 93.1%; in [2], 97%; in assay [3], 107%; in assay [4] it was 92.8%; in assay [5], 92.3%; in [6], 70.1%. The growth in [7] is 97%; in [8], 90.2%; in assay [9], 89.6%; in [10], 93.6%; in assay [11], 122%; in assay [12], 102%. In addition, the growth in assay [17] is 92.6%; in assay [13], 98.7%; in assay [14] it was 91.2%; in assay [15], 92.9%; in assay [16], 95.2%.
For `Nc1cc(C(=O)O)cc(-n2c(O)c(C=C3N=c4ccccc4=N3)sc2=S)c1`, the growth in assay [1] was 100%; in assay [2] it was 103%; in assay [3], 99%; in assay [4], 101%; in [5], 99.9%; in [6], 86.8%. The growth in assay [8] was 103%; in assay [9] it was 103%; in assay [10], 95.2%; in assay [11], 103%; in [12], 103%; in assay [17] it was 96.8%. For the same compound, the growth in assay [13] was 94.5%; in assay [14], 99.4%; in [15] it was 99.3%; in assay [16] it was 103%.
In the case of `CCC(C)(C)c1ccc(Nc2ccc(Nc3ccc(C(C)(C)CC)cc3)cc2)cc1`, the growth in assay [1] was 76.8%; in assay [2], 87.7%; in [3], 93.8%; in assay [4], 89.2%; in [7], 89.9%; in assay [8] it was 88.9%. Besides, the growth is 91.7% in assay [9]; 58.4% in [10]; 133% in assay [11]; 97.1% in assay [12]; 85.5% in assay [17]; 80% in [13]. Besides, the growth in assay [14] is 60.5%; in assay [15] it was 101%; in assay [16], 89.9%.
On to `Cc1ccc(OCCOCCOCCOCCOCCOc2ccc(C)n(O)c2=S)c(=S)n1O`, for which the growth in assay [1] was 11.5%; in [2], 14.1%; in assay [3], 41.7%; in assay [4] it was 22.7%; in [5], 10.2%; in [6], 15.5%. In addition, the growth in assay [8] was 45.8%; in [9] it was 1.54% (active); in assay [10], 15.1%; in [11], 26%; in [12], 32.6%; in assay [17] it was 27.9%. Besides, the growth in assay [13] was 11.5%; in assay [14], 18%; in assay [15], -7.72% (active); in assay [16], 23%.
Take `CSc1nc(-c2ccco2)c(C#N)c(=O)n1C`: the growth is 91.8% in assay [1]; 108% in assay [2]; 109% in assay [3]; 103% in assay [4]; 97% in assay [5]; 105% in [6]. Also, the growth was 97% in assay [8]; 51.2% in [9]; 92.6% in [11]; 102% in assay [12]; 97% in assay [17]; 98% in assay [13]. Also, the growth in [14] is 100%; in [15], 1.62% (active); in [16], 103%.
